Test results reported in PubChem BioAssay (NCI).
Compounds without any hit were thinned out: in the full panel of roughly 83,000, 20% have a hit.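 Cells were grown in 96-well plates and exposed to the test compound at a single concentration for 48 hours; results are reported as percent growth, with values below 10 considered active.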 Activity calls are given as the source filed them.

Test system: SR leukemia
Test: NCI-60 one-dose screen, 48 h (100 = growth as untreated, 0 = no growth, -100 = all killed)
Conditions: 10 µM unless noted

Row | SMILES | growth
1 | Cc1ccc(C2=NN(c3ccc(S(N)(=O)=O)cc3)C(c3cn(-c4ccccc4)nc3-c3ccccc3)C2)cc1 (stereo unspecified) | 11.7% (inactive)
2 | CCN1C(=O)N(CC)C2C1NN=c1s/c(=C\c3cccc(F)c3)c(=O)n12 (stereo unspecified) | 4.36% (active)
3 | O=c1[nH]c(-c2cn(-c3ccc(Cl)cc3)nn2)nc2ccccc12 | 80.4% (inactive)
4 | C=CCN=C1NC(=O)/C(=C/c2cc(C(C)(C)C)c(O)c(C(C)(C)C)c2)S1 | 32.9% (inactive)
5 | O=c1[nH]c(CN2CCN(c3ccccc3F)CC2)nc2sc3c(c12)CCC3 | 94.8% (inactive)
6 | COc1ncc(-c2ccc3ncnc(Nc4cccc(Cl)c4)c3c2)cc1NS(=O)(=O)C1CC1 | 46.9% (inactive)
7 | Nc1nc(Cl)c2c(ncn2Cc2ccc(CCl)cc2)n1 | 83.2% (inactive)
8 | O=S(=O)(NCCCNc1cc(-c2cn(-c3ccccc3)nc2-c2cccc(O)c2)ccn1)c1cccc2ccccc12 | 13.9% (inactive)
9 | CC1CCN(C(=O)CSc2nc3sc4c(c3c(=O)[nH]2)CCCC4)CC1 | 85.5% (inactive)
10 | Cc1cc(Nc2nc(C(=O)Nc3ccccc3)nc3ccccc23)n[nH]1 | 33% (inactive)
11 | O=[N+]([O-])c1cc(S(=O)(=O)OCC2CO2)ccc1Cl (stereo unspecified) | 1.01% (active)
12 | N#CC1=C(N)n2nc(-c3ccncc3)nc2NC1c1cccc2ccccc12 (stereo unspecified) | 80.3% (inactive)
13 | O=C1NC(Cc2c[nH]c3ccccc23)C(=O)N1Cc1ccc(Cl)cc1 (stereo unspecified) | 90.1% (inactive)
14 | CSc1ccccc1C#C/C=C\C#Cc1ccccc1N1CCCC1=O | 12.5% (inactive)
15 | CC(C)CCN(CCCNc1c2c(nc3ccccc13)CCCC2)CCC(C)C | 5.77% (active)
16 | O=C(CC(O)c1ccncc1)c1ccccc1 (stereo unspecified) | 82.1% (inactive)
17 | Nc1c(C(=O)Nc2cccc([N+](=O)[O-])c2)sc2nc3c(cc12)C(O)CCC3 (stereo unspecified) | 21% (inactive)
18 | CCN(CC)CCSc1c2ccc(Cl)cc2nc2ccc(OC)cc12 | 12.1% (inactive)
19 | CNC(=O)Cc1nc(-c2cccc(NS(=O)(=O)c3c(F)cccc3F)c2F)c(-c2ccnc(Nc3ccccc3)n2)s1 | 76.4% (inactive)

Row | SMILES | growth
20 | CC(=O)Nc1ccc(S(=O)(=O)N2C(=O)CCC2C(=O)Nc2ccccc2)cc1 (stereo unspecified) | 28% (inactive)
21 | Nc1cccc2c1CN(C1CCC(=O)NC1=O)C2=O (stereo unspecified) | 71.8% (inactive)
22 | C=CC(=O)N[C@H](/C=C/C(=O)OCC)Cc1ccc(-c2cc(Cl)cc(Cl)c2)cc1 | 68.7% (inactive)
23 | CCOC(=O)CC(C#N)(CC(=O)OCC)C(=O)OCC | 100% (inactive)
24 | CCN(CC)CCCNc1nc(C)cc(Nc2ccc3nc(C)cc(N)c3c2)n1 | 110% (inactive)
25 | O=c1cc(C2NCCc3c2[nH]c2ccccc32)c2c(ccc3ccccc32)o1 (stereo unspecified) | 51.3% (inactive)
26 | Nc1nc(N)c2nc(CNc3ccc(C(=O)CC(CCC(=O)O)C(=O)O)cc3)cnc2n1 (stereo unspecified) | 28.6% (inactive)
27 | O=C1Nc2cc(Cl)ccc2/C1=C/c1ccc(N2CCOCC2)s1 | 97% (inactive)
28 | O=S(=O)(NCCCNc1nccc(-c2c(-c3ccccc3)nc3sccn23)n1)c1ccc(F)cc1 | 34.6% (inactive)
29 | O=Nc1c(-c2c(O)[nH]c3ccc([N+](=O)[O-])cc23)[nH]c2ccc(O)cc12 | 0.378% (active)
30 | CC/C=C\C[C@H](O)C/C=C1/C(=O)C(Cl)=C[C@@H]1C/C=C\CCCC(=O)OC | 1.41% (active)
31 | CCOC(=O)CC/C(C)=N\Nc1ccc([N+](=O)[O-])cc1 | 39% (inactive)
32 | CC(C)N(Cc1ccc(CN(C(=O)CCl)C(C)C)cc1)C(=O)CCl | 8.59% (active)
33 | COc1cc(CCn2nnc3c(NCCCCO)ncnc32)cc(OC)c1 | 96.4% (inactive)
34 | CCN1C(=O)N(CC)C2Nn3c(s/c(=C\c4cccc(F)c4)c3=O)=NC21 (stereo unspecified) | 36.2% (inactive)
35 | O=C1c2ccccc2C(=O)c2c1oc1oc3c(c(=O)c21)c(=O)n(-c1ccccc1)c1ccccc31 | 11.4% (inactive)
36 | Cc1c(C2=NNC(c3ccc4c(c3)OCO4)C2)[n+]([O-])c2ccccc2[n+]1[O-] (stereo unspecified) | 92.2% (inactive)
37 | c1ccc(CCn2nnc3c(Nc4ccc(N5CCOCC5)cc4)ncnc32)cc1 | 36% (inactive)
38 | COc1ccc(C2SCC(=O)N2NC(=O)c2ccc(NC(=O)c3ccccn3)cc2)cc1OC (stereo unspecified) | 90.9% (inactive)

Test system: RPMI-8226 leukemia
Test: as above
Conditions: 10 µM unless noted

Row | SMILES | growth
39 | Cc1ccc(C2=NN(c3ccc(S(N)(=O)=O)cc3)C(c3cn(-c4ccccc4)nc3-c3ccccc3)C2)cc1 (stereo unspecified) | 39.7% (inactive)
40 | CCN1C(=O)N(CC)C2C1NN=c1s/c(=C\c3cccc(F)c3)c(=O)n12 (stereo unspecified) | -0.526% (active)
41 | O=c1[nH]c(-c2cn(-c3ccc(Cl)cc3)nn2)nc2ccccc12 | 83.5% (inactive)
42 | C=CCN=C1NC(=O)/C(=C/c2cc(C(C)(C)C)c(O)c(C(C)(C)C)c2)S1 | 92.1% (inactive)
43 | O=c1[nH]c(CN2CCN(c3ccccc3F)CC2)nc2sc3c(c12)CCC3 | 107% (inactive)
44 | COc1ncc(-c2ccc3ncnc(Nc4cccc(Cl)c4)c3c2)cc1NS(=O)(=O)C1CC1 | 26.7% (inactive)
45 | Nc1nc(Cl)c2c(ncn2Cc2ccc(CCl)cc2)n1 | 33.8% (inactive)
46 | O=S(=O)(NCCCNc1cc(-c2cn(-c3ccccc3)nc2-c2cccc(O)c2)ccn1)c1cccc2ccccc12 | 7.85% (active)
47 | CC1CCN(C(=O)CSc2nc3sc4c(c3c(=O)[nH]2)CCCC4)CC1 | 82.4% (inactive)
48 | Cc1cc(Nc2nc(C(=O)Nc3ccccc3)nc3ccccc23)n[nH]1 | 59.6% (inactive)
49 | O=[N+]([O-])c1cc(S(=O)(=O)OCC2CO2)ccc1Cl (stereo unspecified) | 63.6% (inactive)
50 | N#CC1=C(N)n2nc(-c3ccncc3)nc2NC1c1cccc2ccccc12 (stereo unspecified) | 74.9% (inactive)
51 | O=C1NC(Cc2c[nH]c3ccccc23)C(=O)N1Cc1ccc(Cl)cc1 (stereo unspecified) | 73.1% (inactive)
52 | CSc1ccccc1C#C/C=C\C#Cc1ccccc1N1CCCC1=O | 22.2% (inactive)
53 | CC(C)CCN(CCCNc1c2c(nc3ccccc13)CCCC2)CCC(C)C | 56.4% (inactive)
54 | O=C(CC(O)c1ccncc1)c1ccccc1 (stereo unspecified) | 97.9% (inactive)
55 | Nc1c(C(=O)Nc2cccc([N+](=O)[O-])c2)sc2nc3c(cc12)C(O)CCC3 (stereo unspecified) | 52% (inactive)
56 | CCN(CC)CCSc1c2ccc(Cl)cc2nc2ccc(OC)cc12 | 72.7% (inactive)
57 | CNC(=O)Cc1nc(-c2cccc(NS(=O)(=O)c3c(F)cccc3F)c2F)c(-c2ccnc(Nc3ccccc3)n2)s1 | 101% (inactive)

Row | SMILES | growth
58 | CC(=O)Nc1ccc(S(=O)(=O)N2C(=O)CCC2C(=O)Nc2ccccc2)cc1 (stereo unspecified) | 26.7% (inactive)
59 | Nc1cccc2c1CN(C1CCC(=O)NC1=O)C2=O (stereo unspecified) | 109% (inactive)
60 | C=CC(=O)N[C@H](/C=C/C(=O)OCC)Cc1ccc(-c2cc(Cl)cc(Cl)c2)cc1 | 73.8% (inactive)
61 | CCOC(=O)CC(C#N)(CC(=O)OCC)C(=O)OCC | 96.1% (inactive)
62 | CCN(CC)CCCNc1nc(C)cc(Nc2ccc3nc(C)cc(N)c3c2)n1 | 102% (inactive)
63 | O=c1cc(C2NCCc3c2[nH]c2ccccc32)c2c(ccc3ccccc32)o1 (stereo unspecified) | 73.6% (inactive)
64 | Nc1nc(N)c2nc(CNc3ccc(C(=O)CC(CCC(=O)O)C(=O)O)cc3)cnc2n1 (stereo unspecified) | 58.3% (inactive)
65 | O=C1Nc2cc(Cl)ccc2/C1=C/c1ccc(N2CCOCC2)s1 | 85.7% (inactive)
66 | O=S(=O)(NCCCNc1nccc(-c2c(-c3ccccc3)nc3sccn23)n1)c1ccc(F)cc1 | 38.8% (inactive)
67 | O=Nc1c(-c2c(O)[nH]c3ccc([N+](=O)[O-])cc23)[nH]c2ccc(O)cc12 | -7.92% (active)
68 | CC/C=C\C[C@H](O)C/C=C1/C(=O)C(Cl)=C[C@@H]1C/C=C\CCCC(=O)OC | -12.2% (active)
69 | CCOC(=O)CC/C(C)=N\Nc1ccc([N+](=O)[O-])cc1 | 59.8% (inactive)
70 | CC(C)N(Cc1ccc(CN(C(=O)CCl)C(C)C)cc1)C(=O)CCl | 1.57% (active)
71 | COc1cc(CCn2nnc3c(NCCCCO)ncnc32)cc(OC)c1 | 95.7% (inactive)
72 | CCN1C(=O)N(CC)C2Nn3c(s/c(=C\c4cccc(F)c4)c3=O)=NC21 (stereo unspecified) | 90.7% (inactive)
73 | O=C1c2ccccc2C(=O)c2c1oc1oc3c(c(=O)c21)c(=O)n(-c1ccccc1)c1ccccc31 | 19.6% (inactive)
74 | Cc1c(C2=NNC(c3ccc4c(c3)OCO4)C2)[n+]([O-])c2ccccc2[n+]1[O-] (stereo unspecified) | 98.9% (inactive)
75 | c1ccc(CCn2nnc3c(Nc4ccc(N5CCOCC5)cc4)ncnc32)cc1 | 68.2% (inactive)
76 | COc1ccc(C2SCC(=O)N2NC(=O)c2ccc(NC(=O)c3ccccn3)cc2)cc1OC (stereo unspecified) | 96.3% (inactive)
